Results taken from PubChem BioAssay AID652180 (National Center for Advancing Translational Sciences (NCATS), 2013).
Inconclusive results are not listed. A call without a number means that no potency is given here. Active and inactive are the calls of the source. Calls come from the whole dose curve; as a rule, active = well fitted inhibition curve with a large enough effect; inconclusive = small, poorly fitted or top-dose-only effect; inactive = no such curve, though single readings can be large or run the other way.

Experiment: qHTS Assay for Lipid Storage Modulators: 3T3L1 Assay against Probe and Analogs
Details: 3T3-L1 lipid droplets, BODIPY imaging, oleic acid, 18-24 h; series mostly up to 46.1 µM
Description: Storing lipids as a reservoir for energy or the anabolism of elementary metabolites is a common feature of probably all cells and is conserved from bacteria to humans. The universal cellular lipid storage organelle is the so-called lipid storage droplet (LD). Although ubiquitous, LDs share a simple structure composed of a hydrophobic core that harbors the storage lipids, which is shielded by a droplet-specific phospholipid monolayer to which proteins are attached. The current model of LD biogenesis involves an incorporation of the lipid core into the membrane leaflets of the endoplasmic reticulum (ER) followed by a subsequent budding-like maturation of a LD, which ultimately pinches off. Once released, LD volume can increase by localized lipogenesis or fusion of existing droplets. Storage lipids are re-mobilized enzymatically by lipase activity. Lipase regulation in the adipocyte is heavily studied and involves multiple components including catecholamine signaling, the LD-associated proteins Perilipin and comparative gene identification-58 (CGI-58) and at least two lipases named hormone sensitive lipase (HSL) and adipocyte triglyceride lipase (ATGL). LD regulation outside of the adipocyte is poorly understood and only few components are known. However, there is an urgent need to learn more about ectopic fat depots as mislocalized storage of lipids, for example in the liver or muscle, is an eminent health problem associated with insulin resistance or the metabolic syndrome. We developed a laser-scanning cytometer assay to enable 1,536-well screening and combined the results of the small molecules screen with an RNAi database based on lipid storage. In this assay we tested analogs of the probe against a mammalian cell line (3T3L1), to see if these small molecules could disrupt lipid storage. NIH Molecular Libraries Probe Production Centers Network [MLPCN] NIH Chemical Genomics Center [NCGC] MLPCN Grant: MH085686 Assay Submitter (PI): Mathias Beller, Max-Planck-Institut fur Biophysikalische Chemie
3T3L1 cells were obtained from ATCC (CL-173). 4 uL of cells at 1.25 X 105 cell/mL were dispensed into 1536 well Poly-D-Lysine coated black with clear bottom imaging plates (Corning, #7356) to obtain 500 cells/well, and cultured at 37 °C, 95% humidity, and 5% CO2 overnight. The culture medium used was OPTI-MEM containing 5% fetal bovine serum (FBS). Triacsin C (Sigma-Aldrich T-4540), an inhibitor of long-chain fatty acyl CoA synthetase that blocks synthesis of triglycerides, was used as a positive control for lipid under-storage. A total of 23 nL of compounds dissolved in DMSO at different concentrations were transferred to the assay plates using a Kalypsys 1536-pin tool, the final DMSO concentration was 0.46%. One microliter of oleic acid at 400 uM (Calbiochem, #4954) was added to induce lipid droplet formation in the cells, and the plates were lidded. After 18-24 hours of incubation at 37 °C, 95% humidity, and 5% CO2, cells were fixed (8 % paraformaldehyde in PBS, 30 min, room temperature), washed three times with PBS, then stained for lipid droplet and nucleus using 4uL of PBS solution containing BODIPY lipid dye 493/503 (1:2000 dilution, Life Technologies, #3922) and Hoechst 33342 (1:1000, Life Technologies, #H3570) with Washer dispenser EL406(Biotek). Images were acquired using InCell 2000 (GE). Number of cells, number of lipids and sizes of lipids were analysis using GE Investigator software.

SMILES	Potency
CCOC(=O)C1CCN(C(=O)C(C)(C)NC(=O)Nc2ccc([N+](=O)[O-])cc2)CC1	inactive
O=C(NC1CCCc2c1cnn2-c1cccc(O)c1)c1ccccn1 (stereo not given)	inactive
O=C(NCCc1ccc(O)c(O)c1)c1cc2sccc2n1Cc1ccccc1	inactive
O=C(Nc1cccc2c1cnn2-c1ccc(F)cc1)c1ccccn1	inactive
CCOc1ccc(CCNC(=O)c2cc3sccc3n2CC=C(C)C)cc1OCC	833 nM (active)
CCOC(=O)C1CCN(C(=O)C(C)(C)NC(=O)Nc2ccc(F)c(F)c2)CC1	inactive
C[C@@H](NCCCc1cccc(C(F)(F)F)c1)c1cccc2ccccc12	inactive
O=C(NC1CCCc2c1cnn2-c1ccc(F)cc1F)c1ccc(C2(C(F)(F)F)N=N2)cc1 (stereo not given)	inactive
COc1nc(-c2ccc3c(c2)OCO3)n(-c2ccc(NC(=O)CSc3ccccc3)cc2)n1	inactive
CCOc1ccc(CCNC(=O)C2=C(C)OCCO2)cc1OCC	inactive
O=C(NC1CCCc2c1cnn2-c1ccc(F)cc1F)c1cccc(=O)[nH]1 (stereo not given)	inactive
O=C(NCCc1ccc2c(c1)OCO2)c1cc2sccc2[nH]1	inactive
O=C(Nc1cccc2nn(-c3ccc(F)cc3)cc12)c1ccccn1	inactive
CN(C)Cc1ccc(-c2nc3cccc4c3n2CCNC4=O)cc1	inactive
O=C(NC1CCCc2c1cnn2-c1ccc(F)cc1F)c1cnccn1 (stereo not given)	inactive
CCOc1ccc(CCNC(=O)c2cc3sccc3n2C)cc1OCC	inactive
CCn1c(C(=O)NCCc2ccc(OC)c(OC)c2)cc2sccc21	inactive
CC(C)(C)OC(=O)NC1CCCc2c1cnn2-c1ccc(F)cc1F (stereo not given)	inactive
O=C(NC1CCCc2c1cnn2-c1ccc(F)cc1F)c1ccccc1 (stereo not given)	inactive
Cc1cccc(-c2ccc3ncnc(NCc4cccc(F)c4)c3c2)c1	inactive

SMILES	Potency
CCOc1ccc(CCNC(=O)c2cc3ccccc3n2Cc2ccc(Cl)c(F)c2)cc1OCC	18.7 nM (active)
CCOc1ccc(CCNC(=O)c2ccc3[nH]ccc3c2)cc1OCC	inactive
Cc1cc(SCc2sc(-c3ccc(C(F)(F)F)cc3)nc2C)ccc1OCC(=O)O	inactive
COc1ccc(-n2ncc3c2CCCC3NC(=O)c2ccccn2)cc1 (stereo not given)	inactive
O=C(c1cc2sccc2n1Cc1ccccc1)N(CCc1ccc(O)c(O)c1)Cc1ccccc1	inactive
O=C(NC1CCCc2c1cnn2-c1ccc(F)cc1F)c1ccncc1 (stereo not given)	inactive
O=C(O)CCc1ccc(NCc2cccc(Oc3ccccc3)c2)cc1	inactive
CCOc1ccc(CCNC(=O)c2cc3sccc3n2Cc2ccccc2)c(F)c1OCC	526 nM (active)
CCOC(=O)C1CCN(C(=O)C2(NC(=O)Nc3ccccc3Cl)CC2)CC1	inactive
CCOC(=O)C1CCN(C(=O)C(C)(C)NC(=O)Nc2ccc(N)cc2)CC1	inactive
O=C(NC1CCCc2c1cnn2-c1ccc(F)cc1F)C1CCCCN1 (stereo not given)	inactive
CCOc1ccc(CCNC(=O)c2ccccn2)cc1OCC	inactive
CC(C)(C)OC(=O)NCCOCCOCCOc1cccc(-n2ncc3c2CCCC3NC(=O)c2ccccn2)c1 (stereo not given)	inactive
O=C(NC1CCCc2c1cnn2-c1ccc(F)cc1F)C1CCCCC1 (stereo not given)	inactive
O=C(NC1CCCc2c1cnn2-c1ccc(F)cc1F)c1cnon1 (stereo not given)	inactive
O=C(NC1CCCc2c1cnn2-c1ccc(F)cc1F)c1ccccn1 (stereo not given)	inactive
CCOc1ccc(CCNC(=O)c2cnon2)cc1OCC	inactive
CCOC(=O)C1CCN(C(=O)C(C)(C)NC(=O)Nc2ccc3c(c2)CCC3)CC1	inactive
CCOC(=O)C1CCN(C(=O)C(C)(C)NC(=O)Nc2cccc(-c3csc(C)n3)c2)CC1	inactive
Cc1cc2c(cc1C1(c3ccc(C(=O)O)cc3)CC1)C(C)(C)CCC2(C)C	inactive
